The text below walks through data of PubChem BioAssay (NCI).

Compounds without any hit were thinned out: in the full panel of roughly 83,000, 20% have a hit.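 Method: cells in 96-well plates; compound added at one concentration; 48 h incubation; percent growth measured; values under 10 scored active.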 The source made the active and inactive calls.

This experiment deals with SNB-75 CNS. Kind of experiment: NCI-60 one-dose screen, 48 h (100 = growth as untreated, 0 = no growth, -100 = all killed). Particulars: 10 µM unless noted. How it is done:
Growth inhibition of the SNB-75 human tumor cell line is measured as a screen for anti-cancer activity. Cells are grown in 96 well plates and exposed to the test compound for 48 hours. Compounds are tested at a single concentration, which is 10^-5 M for most compounds. The reported endpoint is percent growth (GI% or GIPRCNT), where numbers from 0 - 100% represent growth inhibition, and numbers from -100% - 0 represent cell death. For example, a value of 40 represents 60% growth inhibition. A value of 0 means no net growth occurred over the course of the experiment. A value of -40 indicates 40% of cells at the beginning of the experiment died by the end of the experiment. A value of -100 means all cells are dead at the end of the experiment.
NCI-60 Human Tumor Cell Lines Screen was performed using the standard one-dose NCI protocol, which is described in more detail at https://dtp.cancer.gov/discovery_development/nci-60/default.htm.
Compounds with GIPRCNT values below 10 were considered active. Activity score was based on GIPRCNT using the following formula: […]
Score is 0 for GIPRCNT values of 100 or above, 50 for GIPRCNT values of 0, and 100 for GIPRCNT values of -100.
In the case of `CS(=O)(=O)c1ccc(N/N=C/c2c(-c3ccc(S(C)(=O)=O)cc3)[nH]c3ccc(F)cc23)cc1`, the growth is 38.8% (inactive).

For `Clc1ccc(-c2cn(-c3ccccc3)c(-c3ccccc3)n2)cc1`, the growth is 87.7% (inactive).

On to `COc1ccc(C2=NC(=O)NC2c2ccc(OC)cc2)cc1` (stereo not given), for which the growth was 46.7% (inactive).

For the molecule `COc1cc(NC(=O)c2cccc(-c3cc(=O)c4c(O)c(OC)c(OC)cc4o3)c2)cc(OC)c1OC`, the growth is 32.3% (inactive).

For the molecule `COc1ccc(-c2nc3sccn3c2/C=C/C(=O)c2c[nH]c3ccccc23)cc1`, the growth was 39.1% (inactive).

Turning to `COc1ccc(OC)c(/C=C2\COc3ccc(O)cc3C2=O)c1`, the growth is 116% (inactive).

Turning to `COc1cc(C2CC(=O)Nc3n[nH]c(-c4ccccc4)c32)cc(OC)c1OC` (stereo not given), the growth is 47.7% (inactive).

For the molecule `COc1cc(NC(=O)c2cc(O)c(CC=C(C)C)c(O)c2)cc2c1O[C@]1(C)CC[C@@H](O)C(C)(C)[C@H]1C2`, the growth was -7.48% (active).

On to `COc1cc(CNC(=O)/C=C/C=C/c2ccc3c(c2)OCO3)ccc1OCc1cn(-c2ccc(Cl)c(Cl)c2)nn1`, for which the growth is -36.8% (active).

Take `[2H]c1nc(Nc2ncc(F)c(-c3cc(F)c4nc(C)n(C(C)C)c4c3)n2)c([2H])c([2H])c1CN1CCN(C([2H])([2H])C([2H])([2H])[2H])CC1`: the growth is 33.9% (inactive).

In the case of `C(=C\c1nc2ccccc2[nH]1)/c1nc2ccccc2[nH]1`, the growth is 86.2% (inactive).

In the case of `COc1cc(/C=C/C(=O)c2cccc(-n3cc(-c4ccc(Cl)cc4)[nH]c3=O)c2)cc(OC)c1OC`, the growth was 84.9% (inactive).

Take `N#C/C=C(\c1ccc([N+](=O)[O-])cc1)n1nnc2cc(Cl)c(Cl)cc21`: the growth was 18.1% (inactive).

For the molecule `COc1ccc(C(=O)/C=C/c2cc3c(c(OC)c2)OCC(=O)N3)cc1`, the growth was 20.7% (inactive).

As to `CCNCCNc1cc(C2CCCC2)c(C#N)c2nc3ccccc3n12`, the growth was -33.3% (active).

Consider `O=C(CC1Sc2ccccc2NC1=O)NNc1ccc(F)cc1` (stereo not given), for which the growth is 73.3% (inactive).

Turning to `N=C(N)c1ccc(-c2ccc(-c3ccc(Cl)cn3)s2)cc1`, the growth is 62% (inactive).

`CCC(=O)OC1=C(C)SC2=NC(c3ccc(Cl)c(Cl)c3)=CC(c3cc(OC)c(OC)c(OC)c3)N21` (stereo not given): the growth was 76.9% (inactive).

Regarding `O[C@H]1CO[C@H]2[C@@H]1OC[C@@H]2Oc1ccc(Nc2ccnc(Nc3ccc(O[C@H]4CO[C@H]5[C@@H]4OC[C@@H]5O)c(Cl)c3)n2)cc1Cl`, the growth is -1.57% (active).

With `CCCCCCCCn1cc(C2=C(c3coc4ccc(OC)cc34)C(=O)NC2=O)c2ccccc21`, the growth is 84.8% (inactive).

`Clc1ccc(/C=N\N=c2\scc(-c3ccc(Cl)cc3)n2/N=C/c2ccc(Cl)cc2)cc1`: the growth is 91.6% (inactive).

`Clc1ccc(/C=C/c2nc(Nc3ccc(Cl)cc3)c3ccccc3n2)cc1`: the growth was 93.6% (inactive).

In the case of `O=C(Nc1ccccc1Cl)OCCN1CCOCC1`, the growth was 111% (inactive).

Take `CCN(CC)CCCNC(=O)c1ccc(N)cc1`: the growth is 95.5% (inactive).

For the molecule `O=[N+]([O-])c1ccccc1C(O)Cc1ccc2ccccc2n1` (stereo not given), the growth was 85.8% (inactive).

With `Nc1c(C(=O)c2ccc(Cl)s2)sc2nc3c(cc12)CCCC3`, the growth is 103% (inactive).

For `N#Cc1c(Oc2ccc([N+](=O)[O-])cc2)nc2sc3cc(Cl)ccc3n2c1=N`, the growth is 29.7% (inactive).

Regarding `COc1ccc2cc(-c3ccc(C(=O)NN)c(C)n3)ccc2c1`, the growth is 109% (inactive).

Take `CSc1ncc(C)c(Nc2ccc(Cl)cc2)n1`: the growth was 90.4% (inactive).

For `Cc1cc(Cc2cc(C)cc(C(C)(C)C)c2O)c(O)c(C(C)(C)C)c1`, the growth is 69.3% (inactive).

On to `CC(=[N-])N1CCC[C@@H](Nc2c3ccccc3nc3ccccc23)C1.[Cl][Pt].[NH-]CCC[NH-]`, for which the growth was 3.22% (active).

With `NC(N)=N/N=C(/c1ccccc1)c1ccccc1F`, the growth was 7.44% (active).

Turning to `N#Cc1c(N)nc2c(nnn2-c2cccc(C(F)(F)F)c2)c1N`, the growth was 82.6% (inactive).

`O=C1Nc2ccc(Cl)cc2/C1=N/N=C/c1c[nH]c2ccccc12`: the growth was 58.1% (inactive).

As for `CC(C)(C)Nc1c(-c2c3ccccc3cc3ccccc23)nc2ccccn12`, the growth was 64% (inactive).

For the molecule `CCOC(=O)c1sc2ccc(NCc3nc[nH]c3C)cc2c1NC(=O)c1cc(OC)c(OC)c(OC)c1`, the growth is 92.8% (inactive).

As for `C/C(=N\NC(N)=S)c1nc2ccc(Cl)cc2[nH]1`, the growth is 43.6% (inactive).

Turning to `NS(=O)(=O)c1cnccc1-n1ccc(=O)c(S(N)(=O)=O)c1`, the growth is 73.8% (inactive).

Consider `COC(=O)Nc1nc2ccc(C(=O)C3CC3)cc2[nH]1`, for which the growth was 9.46% (active).

`COc1cc2cc(Oc3ccc(NC(=O)Nc4cc(C(F)(F)F)cc(C(F)(F)F)c4)cc3)c(C)nc2cc1OCCN1CCCCC1`: the growth is -97.7% (active).
